TRHR agonist – TRH receptor (human) agonism; 360,000 tested, 0.18% active; TRHR cells, calcium flux fluo-8, FDSS agonist mode; activation, % at 2 µM; in the data active means activation above about 30%; further: 0% is about no effect
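Read-out: compound-evoked intracellular calcium rise in TRHR cells, fluo-8 dye, kinetic FDSS fluorescence at 1 s/cycle following a 10-cycle baseline. Cells cultured overnight before dye loading (30 min–1.5 h, RT).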
GLP1R cytotox – cytotoxicity counter-screen for GLP-1 receptor inverse agonists. HEK293 cAMP-luciferase reporter cells, luminescence, 24 h. Potency, µM (highest dose often 38.3 µM), inactives show at the highest dose activity change, negative = inhibition, hits mostly inhibitors. 410,000 tested, 0.13% active. AID 624418;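 further: loss of luciferase light is scored as toxicity; potency means the concentration at half of the fitted maximal effect; on the % scale 0 is the no-effect control and ±100 the full control effect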
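Compound-treated cells are incubated 24 hr at 37 deg C under 5% CO2 after a 12 hour attachment period, then luciferase detection reagent is added and luminescence is measured following 12 min at room temperature; lowered signal indicates toxicity.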
TRPML1 blocker – inhibitors of human TRPML1 channel. TRPML1-inducible cells, Ca2+ dye fluorescence, FDSS; stronger effect = lower value; inhibition of EC80 agonist-evoked calcium signal. activity change, negative = inhibition, % (no concentration beside the values). AID 624415. Q9GZU1. 390,000 tested, 0.02% active; in the data active means activity change below about -50%; inconclusive means between about -30% and that limit;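 further: stimulus is agonist 54-4 at its EC80 concentration; on the % scale 0 is the no-effect control and ±100 the full control effect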
Target sequence (Q9GZU1 whole entry, looked up): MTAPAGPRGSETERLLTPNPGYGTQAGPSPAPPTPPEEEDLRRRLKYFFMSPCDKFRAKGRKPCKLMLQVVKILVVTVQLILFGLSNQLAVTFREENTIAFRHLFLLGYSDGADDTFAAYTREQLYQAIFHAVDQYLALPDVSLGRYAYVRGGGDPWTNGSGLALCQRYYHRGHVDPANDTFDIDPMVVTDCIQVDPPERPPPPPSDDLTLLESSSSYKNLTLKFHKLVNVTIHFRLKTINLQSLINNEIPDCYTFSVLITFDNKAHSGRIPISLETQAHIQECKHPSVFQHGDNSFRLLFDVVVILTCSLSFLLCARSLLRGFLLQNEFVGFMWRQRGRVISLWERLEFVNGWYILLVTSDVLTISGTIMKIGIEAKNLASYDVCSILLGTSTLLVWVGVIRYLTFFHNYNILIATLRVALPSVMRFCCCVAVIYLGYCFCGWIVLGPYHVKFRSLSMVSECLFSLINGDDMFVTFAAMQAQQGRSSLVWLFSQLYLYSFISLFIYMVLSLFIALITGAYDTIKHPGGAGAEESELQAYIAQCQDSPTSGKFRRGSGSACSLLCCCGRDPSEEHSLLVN
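TRPML1-DL cells, Tet-induced overnight (~16 h, 37 °C) at 1,500 cells/well, were loaded with Ca8 no-wash dye plus quencher for 45-90 min at room temperature. Compounds were pinned during FDSS kinetic reading; agonist 54-4 at EC80 (4 uM final) then added.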
PTHR1 agonist – activates the human parathyroid hormone receptor PTHR1. Q03431. HEK293 GP2 PTHR1 cells, GloSensor cAMP luminescence, 1 h. Potency, µM (series often up to 115 µM), without a hit: at the highest dose activation, most hits filed as activators. 410,000 tested, 0.075% active; further: potency means the concentration at half of the fitted maximal effect; nearly all actives have a fitted effect of over 55% in size
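HEK-293-derived GP2 cells expressing PTHR1 and a GloSensor cAMP reporter, 3,000/well, plated overnight, given luciferin plus IBMX (each 0.5 mM as added) for 1 h at 37 °C, then compound for 1 h at 37 °C. Luminescence was read after 15 min at room temperature.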
TRHR PAM – TRH receptor (human) allosteric enhancement; 360,000 tested, 0.66% active; TRHR cells, fluo-8 calcium fluorescence, EC20 TRH enhancement; P34981; enhancement, % at 2 µM; in the data active means enhancement above about 30%; further: 0% is about no effect
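TRHR-expressing cells loaded with fluo-8 calcium dye were read kinetically (ex 480/em 530) during compound addition, then stimulated with an EC20 of TRH (10 nM final). Enhancement of the Gq-mediated intracellular calcium response was scored.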
TRPML1 ag – agonists of human TRPML1 channel; TRPML1-expressing cells, Ca2+ dye fluorescence, FDSS; Q9GZU1; activation, % (concentration not given with the values); 410,000 tested, 0.12% active; in the data active means activation above about 50%; inconclusive means mostly about 30% to 49%; further: 0% is about no effect
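Cells: TRPML1-DL, 1X Tet inducer, ~16 h at 37 degrees C/5% CO2. Dye: ABD Ca8 no-wash + quencher, 45-90 min RT. Read: 10 s baseline, compound add, 110 s agonist phase; 54-4 EC80 (4uM final), 110 s antagonist phase.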
The depositor's hits bear a star; i = inactive; ? = inconclusive; . = no result shown; [ ] = dose if it differs, or a comment. This is a sample that favours compounds with a hit; in the whole collection about 0.93% have one here. Unless noted, the call rests on the fitted dose curve; in most records, active means well fitted curve in the direction sought with a large enough effect; inconclusive means small, poorly fitted or top-dose-only effect, or another doubt; inactive means no such curve, though single readings can be large; an effect the other way counts as inactive or inconclusive.

SMILES	TRHR agonist	GLP1R cytotox	TRPML1 blocker	PTHR1 agonist	TRHR PAM	TRPML1 ag
COC(=O)c1ccc(C(=O)NC2CCCc3c2cnn3-c2ccc(C)c(C)c2)cc1 (centres undefined)	0.0	?	-1.5	-39.8%	35.4*	0.0
N=c1c2c(-c3ccccc3)c(-c3ccccc3)n(Cc3ccccc3)c2ncn1CCCn1ccnc1	5.3	10µM*	4.9	-11.4%[57.5 µM]	-3.2	1.6
NC(=O)Nc1ccc(/C=C2\C=Cc3ccccc32)cc1	.	.	.	.	.	-0.7
CCCCOC(=O)Nc1ccc2c(C)cc(=O)oc2c1	0.2	-7.1%	-3.4	i	40.1*	0.4
COc1ccc(Nc2nc3ccccc3nc2NS(=O)(=O)c2ccc(C)cc2)c(OC)c1	-0.8	2.9%	-20.2	-25.1%	4.5	2.8
CCCCC1=NN(C(=O)c2ccco2)C(O)(C(F)(F)F)C1 (centres undefined)	-0.6	?	-4.1	i	35.7*	-0.1
CC(C)(C)n1ncc2c(=O)n(Cc3ccccc3C#N)cnc21	.	.	-28.6	.	.	0.7
CCOC(=O)C1(CC2CCCCO2)CCN(Cc2cc3ccccc3[nH]2)CC1 (centres undefined)	0.2	?	1.6	-33.5%	25.6	94.9*
COc1ccc(N2CCN(C(c3ccccc3OC)c3nnnn3C3CCCC3)CC2)cc1 (centres undefined)	-0.4	-8.7%	?	i	-3.5	79.4*
CCc1ccc2oc(-c3ccc(C)c(NC(=O)COc4ccc(Cl)cc4)c3)nc2c1	.	.	.	.	.	-0.2
COc1ccccc1Cc1nc2ccccc2nc1SCC(=O)NCc1ccc(C)cc1	-0.6	1.2%	-11.0	i	1.7	0.2
Cn1c(N=Nc2ccccc2)nc2ccccc21	-1.5	10µM*	2.9	-0.9%	-14.5	5.4
O=C(NC1CCN(Cc2ccccc2)CC1)c1cccc(S(=O)(=O)Nc2ccc(Br)cc2)c1	0.2	-10.9%	-2.7	-38.6%	15.8	-0.2
Cc1ccc(CSC2=NS(=O)(=O)c3ccccc32)cc1	.	.	.	.	.	-0.5
CC1=C/C(=C\c2ccc(N(C)C)cc2)c2ccccc21	.	.	.	.	.	0.0
CCCN1CNc2c(c(=O)[nH]c(=S)n2Cc2ccc(OC)c(OC)c2)C1	.	.	.	.	.	-0.2
Cc1ccc(OCC(=O)N(Cc2ccccc2)C(C)C)c([N+](=O)[O-])n1	-0.8	-17.0%	0.1	i	-0.3	-0.9
COc1ccc(CCn2c(=S)[nH]c(=O)c3cccnc32)cc1OC	.	.	.	.	.	-1.1
CN(C)CCCN(C(=O)CCOc1ccccc1)c1nc2ccc(F)cc2s1	1.4	10µM*	-3.1	i	-11.5	2.3
O=C(NC(=S)N1CCN(c2ccc(Cl)cc2[N+](=O)[O-])CC1)c1cccs1	-1.6	5.62µM*	7.1	-3.8%	1.8	1.6
COC1=C/C(=C/c2c(N)n3nc(CC(=O)N4CCCCC4)sc3nc2=O)C=CC1=O	23.0	135.6%	2.6	i	2.5	1.1
COc1cc(/C=N/NC(N)=S)ccc1OCc1ccc(C)cc1	-0.2	12.6µM*	22.0	-7.7%	2.7	2.2
O=C(NC(=S)Nc1ccc(F)cc1)c1ccc2c(c1)OCCO2	1.0	?	-14.3	-56.8%	32.6*	3.9
CCOC(=O)N1CCC(=NNC(=O)COc2ccc(OC)cc2)CC1	0.7	-3.8%	-10.0	-2.9%	0.3	-0.1
CCOc1ccc(NC(=O)CCN2C(=O)CSc3ccccc32)cc1	0.2	-10.4%	-5.9	-80.8%	6.8	-0.6
SMILES	TRHR agonist	GLP1R cytotox	TRPML1 blocker	PTHR1 agonist	TRHR PAM	TRPML1 ag
NC(Cc1ccc(C(F)(F)F)cc1)c1csc(NC(=O)Nc2ccccc2Oc2ccccc2)n1 (centres undefined)	.	11.2µM*	.	-3.3%	.	0.0
COc1cc2nc(NC3CCN(Cc4ccccc4)CC3)nc(N3CCCN(C)CC3)c2cc1OC	.	.	.	.	.	-0.3
CC(=O)Oc1ccc2c(C)cc(=O)oc2c1	0.0	81.2%	18.5	-4.4%	-0.1	8.2
CCOC(=O)Nc1ccc2c(C)cc(=O)oc2c1	0.7	5.9%	15.5	-7.6%[57.5 µM]	5.8	2.4
O=C(CN1C(=O)COc2ccc(S(=O)(=O)N3CCCCCC3)cc21)N1CCN(c2ccccc2F)CC1	-0.4	-3.9%	-7.8	-17.5%	-23.4	1.7
NS(=O)(=O)c1ccc(CCNC(=O)C2CCCN2S(=O)(=O)c2cccc3nsnc23)cc1 (centres undefined)	0.0	-4.1%	-29.8	-22.6%	32.4*	-0.3
N#C/C(=N/Nc1ccc([N+](=O)[O-])cc1)C(=N)N1CCCCC1	0.5	11.2µM*	11.7	-19.6%	-0.6	-0.6
Fc1ccccc1-c1ccc(-c2nc3ccc(Cl)cn3c2Nc2ccc(Cl)cc2)o1	.	.	.	.	.	1.2
Clc1ccc(CN(Cc2ccccc2)C(c2cccs2)c2nnnn2C2CCCC2)cc1 (centres undefined)	0.5	3.4%	8.0	-16.0%	-1.4	0.2
COc1cc2c(NC3CCN(C(C)C)CC3)nc(N3CCCN(C)CC3)nc2cc1OCCOCCN(C)C	.	.	.	.	.	-0.2
C(=C\c1ccnc2ccccc12)/c1cc2c3c(c1)CCCN3CCC2	.	.	.	.	.	-1.1
CC(=O)c1ccc(NC(=O)COC(=O)c2ccccc2N=Nc2ccc(N(C)C)cc2)cc1	0.0	10µM*	17.7	i	3.0	1.8
Cc1nnc(SCCn2c(N3CCN(C)CC3)nc3c2c(=O)[nH]c(=O)n3C)s1	0.3	3.2%	6.4	-5.2%[57.5 µM]	40.7*	-0.5
CN1CCOc2cc(S(=O)(=O)N3CCN(c4nc(-c5cccs5)nc5ccccc45)CC3)ccc21	.	.	.	.	.	-0.3
CCCCCCCCCC[n+]1ccc(/C=C/c2c(C)[nH]c3ccccc23)cc1	.	.	.	.	.	122.9*
CCCCCNC(=O)c1c[nH]c2ccc(S(=O)(=O)N3CCC(C)CC3)cc2c1=O	0.1	-3.3%	-50.4*	-5.0%	1.2	1.4
COc1ccc(OC)c2c(C)ccnc12	.	.	.	.	.	-0.6
COc1cc(CN(C2CCCCC2C)S(=O)(=O)c2ccc(S(=O)(=O)NC3CC3)cc2)cc(OC)c1OC (centres undefined)	0.5	-7.7%	-0.6	-22.7%	-5.0	5.3
CCOC(=O)c1c(-c2ccccc2)oc2ccc(O)c(CN3CCN(C)CC3)c12	0.3	?	-8.3	-21.8%	14.9	-0.2
CCN(Cc1cccs1)C(=O)CN1C(=O)NC2(CCCc3ccccc32)C1=O (centres undefined)	-0.1	4.4%	-3.6	i	8.6	-0.2
Cc1c(O)c2ccccc2oc1=O	0.5	19.2%	-1.6	-9.0%	39.3*	-0.3
CCOC(=O)Cn1nc(C)cc1NC(=O)c1ccncc1	0.5	2.0%[7.66 µM]	-11.7	?	34.1*	0.0
COc1ccc(/C=C2\SC(=S)N(CC3CCCO3)C2=O)cc1 (centres undefined)	1.0	-4.6%	13.0	-12.3%	2.3	1.1
O=C(Nc1cccnc1Cl)c1cnn2c1NC(=C1CC1)C=C2C(F)F	.	.	.	.	.	-0.5
Cc1cc2oc(C(=O)N(Cc3ccco3)Cc3ccccc3Cl)c(C)c2cc1C	2.4	4.5%	0.8	-34.8%	41.4*	-0.4

High-throughput results (PubChem)
